Experimental findings from ChEMBL document CHEMBL1961873, “Compounds: GSK PKIS; Assays: Nanosyn kinase panel” (2012) are described below.

The target of assay [1] is CDK3/Cyclin E (Homo sapiens) (UniProt P24864+Q00526). The note with it: at 1 µM.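 Further: each figure is a mean percent inhibition of the CDK3/cyclin E complex.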
Assay [2] concerns the target Cyclin-dependent kinase 4 (Homo sapiens) (UniProt P11802). The following applies: at 0.1 µM.
The target is the same in assay [3]. The note with it: at 1 µM.
Assay [4] has as its target Cyclin-dependent kinase 5 (Homo sapiens) (UniProt Q00535). The following applies: at 0.1 µM.
Assay [5] has the same target. The following applies: at 1 µM.
Assay [6] deals with Cyclin-dependent kinase 6 (Homo sapiens) (UniProt Q00534). The following applies: at 0.1 µM.
Sequence of Cyclin-dependent kinase 6 (Homo sapiens) (Q00534 whole entry): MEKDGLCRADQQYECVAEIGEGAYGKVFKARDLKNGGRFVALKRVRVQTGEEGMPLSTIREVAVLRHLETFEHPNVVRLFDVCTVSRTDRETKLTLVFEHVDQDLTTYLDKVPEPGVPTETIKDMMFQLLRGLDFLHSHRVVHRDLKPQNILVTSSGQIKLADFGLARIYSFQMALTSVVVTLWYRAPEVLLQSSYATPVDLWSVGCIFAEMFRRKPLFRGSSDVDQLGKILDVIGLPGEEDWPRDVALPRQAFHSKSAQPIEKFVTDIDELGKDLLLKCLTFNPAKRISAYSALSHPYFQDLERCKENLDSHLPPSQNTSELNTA
The target is the same in assay [7]. The note with it: at 1 µM.
For assay [8], the target named is Dual specificity protein kinase CLK2 (Homo sapiens) (UniProt P49760). The note with it: at 0.1 µM.
Sequence of Dual specificity protein kinase CLK2 (Homo sapiens) (P49760 whole entry, looked up): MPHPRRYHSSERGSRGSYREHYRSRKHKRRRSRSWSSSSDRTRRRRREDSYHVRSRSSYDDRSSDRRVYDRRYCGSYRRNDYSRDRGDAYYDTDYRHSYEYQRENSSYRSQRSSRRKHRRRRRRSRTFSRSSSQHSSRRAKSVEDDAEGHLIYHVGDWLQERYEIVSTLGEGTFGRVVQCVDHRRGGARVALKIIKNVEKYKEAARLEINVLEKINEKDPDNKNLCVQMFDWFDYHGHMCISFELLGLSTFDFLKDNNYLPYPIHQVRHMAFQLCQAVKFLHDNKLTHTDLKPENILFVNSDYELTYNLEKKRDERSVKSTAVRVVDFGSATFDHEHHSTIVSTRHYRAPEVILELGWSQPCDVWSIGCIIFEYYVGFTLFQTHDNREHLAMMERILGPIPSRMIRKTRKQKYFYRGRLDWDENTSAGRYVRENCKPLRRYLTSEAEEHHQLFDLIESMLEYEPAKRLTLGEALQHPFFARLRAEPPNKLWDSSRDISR
For assay [9] the target is unchanged. The following applies: at 1 µM.
Assay [10] addresses Dual specificity protein kinase CLK3 (Homo sapiens) (UniProt P49761). The note with it: at 0.1 µM.
Assay [11] has the same target. The following applies: at 1 µM.
The target in assay [12] is Dual specificity tyrosine-phosphorylation-regulated kinase 1A (Homo sapiens) (UniProt Q13627). The note with it: at 0.1 µM.
For assay [13] the target is unchanged. The note with it: at 1 µM.
In assay [14] the target is Dual specificity tyrosine-phosphorylation-regulated kinase 1B (Homo sapiens) (UniProt Q9Y463). The note with it: at 0.1 µM.
Sequence of Dual specificity tyrosine-phosphorylation-regulated kinase 1B (Homo sapiens) (Q9Y463 whole entry, looked up): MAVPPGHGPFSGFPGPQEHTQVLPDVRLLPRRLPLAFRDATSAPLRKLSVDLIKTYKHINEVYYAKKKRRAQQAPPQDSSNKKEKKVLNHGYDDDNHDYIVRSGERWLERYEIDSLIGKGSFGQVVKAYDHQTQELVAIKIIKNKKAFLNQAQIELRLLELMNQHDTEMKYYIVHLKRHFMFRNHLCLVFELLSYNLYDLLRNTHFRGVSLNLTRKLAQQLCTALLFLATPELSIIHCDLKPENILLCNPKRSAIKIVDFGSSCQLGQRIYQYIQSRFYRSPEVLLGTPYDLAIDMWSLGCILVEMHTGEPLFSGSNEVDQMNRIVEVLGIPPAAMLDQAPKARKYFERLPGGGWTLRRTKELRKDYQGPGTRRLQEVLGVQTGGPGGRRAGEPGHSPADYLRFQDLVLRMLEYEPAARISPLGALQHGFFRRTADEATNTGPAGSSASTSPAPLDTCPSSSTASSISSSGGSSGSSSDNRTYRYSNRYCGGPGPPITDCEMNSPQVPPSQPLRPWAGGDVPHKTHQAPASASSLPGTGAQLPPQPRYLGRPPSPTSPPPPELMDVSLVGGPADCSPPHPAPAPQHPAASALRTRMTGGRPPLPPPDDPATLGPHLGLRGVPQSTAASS
Assay [15] has the same target. The following applies: at 1 µM.
The target in assay [16] is T1, Dual specificity tyrosine-phosphorylation-regulated kinase 2 (Homo sapiens) (UniProt Q92630).
T1 sequence (whole entry): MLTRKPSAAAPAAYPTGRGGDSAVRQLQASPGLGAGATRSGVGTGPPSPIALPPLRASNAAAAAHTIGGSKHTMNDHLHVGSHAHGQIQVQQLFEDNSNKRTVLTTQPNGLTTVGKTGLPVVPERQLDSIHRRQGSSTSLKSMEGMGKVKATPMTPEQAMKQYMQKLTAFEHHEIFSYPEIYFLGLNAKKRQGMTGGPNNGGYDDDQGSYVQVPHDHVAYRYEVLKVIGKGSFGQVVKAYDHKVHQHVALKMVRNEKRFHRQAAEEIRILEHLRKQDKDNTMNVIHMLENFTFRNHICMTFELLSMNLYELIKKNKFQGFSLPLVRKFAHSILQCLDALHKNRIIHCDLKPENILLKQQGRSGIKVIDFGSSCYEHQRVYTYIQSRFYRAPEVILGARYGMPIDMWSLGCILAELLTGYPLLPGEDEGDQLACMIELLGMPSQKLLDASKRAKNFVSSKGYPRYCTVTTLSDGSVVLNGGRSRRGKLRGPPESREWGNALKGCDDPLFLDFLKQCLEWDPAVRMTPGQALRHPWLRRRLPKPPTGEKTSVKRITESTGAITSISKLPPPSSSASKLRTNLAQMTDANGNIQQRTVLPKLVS
The note with it: at 0.1 µM.

The target in assay [17] is T1, Dual specificity tyrosine-phosphorylation-regulated kinase 2 (Homo sapiens). The following applies: at 1 µM.
Assay [18] has as its target Glycogen synthase kinase-3 alpha (Homo sapiens) (UniProt P49840). The following applies: at 0.1 µM.
Assay [19] shares this target. The note with it: at 1 µM.
For assay [20], the target named is Glycogen synthase kinase-3 beta (Homo sapiens) (UniProt P49841). The note with it: at 0.1 µM.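 Further: values are mean percent inhibition of GSK3B activity, from the GSK Published Kinase Inhibitor Set (PKIS) screening dataset.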
Sequence of Glycogen synthase kinase-3 beta (Homo sapiens) (P49841 whole entry, looked up): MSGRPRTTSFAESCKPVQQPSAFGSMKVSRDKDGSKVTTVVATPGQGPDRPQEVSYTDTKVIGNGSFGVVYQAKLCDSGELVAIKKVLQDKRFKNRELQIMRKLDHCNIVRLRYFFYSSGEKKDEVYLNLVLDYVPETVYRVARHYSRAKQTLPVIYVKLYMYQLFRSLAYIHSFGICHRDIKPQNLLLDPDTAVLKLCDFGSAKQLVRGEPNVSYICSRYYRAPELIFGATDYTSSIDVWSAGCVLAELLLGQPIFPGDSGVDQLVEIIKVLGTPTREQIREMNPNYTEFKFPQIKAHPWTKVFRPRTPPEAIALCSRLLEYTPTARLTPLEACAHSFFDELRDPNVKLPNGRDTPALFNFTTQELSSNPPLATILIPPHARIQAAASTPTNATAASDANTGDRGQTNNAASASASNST

Sequence of Dual specificity protein kinase CLK3 (Homo sapiens) (P49761 whole entry, looked up): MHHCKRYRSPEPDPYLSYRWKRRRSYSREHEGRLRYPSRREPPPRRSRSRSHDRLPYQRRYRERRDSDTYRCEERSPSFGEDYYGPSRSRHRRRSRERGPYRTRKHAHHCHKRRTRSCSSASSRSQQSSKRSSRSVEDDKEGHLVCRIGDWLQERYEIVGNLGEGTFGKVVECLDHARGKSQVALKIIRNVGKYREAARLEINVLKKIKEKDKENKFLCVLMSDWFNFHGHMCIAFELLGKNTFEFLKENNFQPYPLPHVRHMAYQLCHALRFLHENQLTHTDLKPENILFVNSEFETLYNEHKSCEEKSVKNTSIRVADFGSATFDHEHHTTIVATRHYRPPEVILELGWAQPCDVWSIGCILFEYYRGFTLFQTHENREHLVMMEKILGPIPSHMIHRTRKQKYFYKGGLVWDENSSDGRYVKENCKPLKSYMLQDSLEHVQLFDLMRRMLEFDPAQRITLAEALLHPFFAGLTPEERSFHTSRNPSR
Sequence of Glycogen synthase kinase-3 alpha (Homo sapiens) (P49840 2-483 limits assumed): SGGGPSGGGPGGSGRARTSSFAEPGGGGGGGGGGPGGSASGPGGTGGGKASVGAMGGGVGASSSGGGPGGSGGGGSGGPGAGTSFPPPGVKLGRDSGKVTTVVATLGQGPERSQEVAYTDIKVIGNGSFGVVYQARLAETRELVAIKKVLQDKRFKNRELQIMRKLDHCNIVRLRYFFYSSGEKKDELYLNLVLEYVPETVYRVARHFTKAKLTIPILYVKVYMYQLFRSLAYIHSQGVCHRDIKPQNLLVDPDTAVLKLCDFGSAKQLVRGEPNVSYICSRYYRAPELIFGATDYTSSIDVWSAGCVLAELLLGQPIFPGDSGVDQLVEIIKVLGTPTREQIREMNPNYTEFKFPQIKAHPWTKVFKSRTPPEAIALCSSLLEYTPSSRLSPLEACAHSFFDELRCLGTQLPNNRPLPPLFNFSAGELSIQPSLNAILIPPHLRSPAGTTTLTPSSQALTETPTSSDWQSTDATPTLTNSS
Sequence of CDK3/Cyclin E (Homo sapiens) (P24864 whole entry, looked up): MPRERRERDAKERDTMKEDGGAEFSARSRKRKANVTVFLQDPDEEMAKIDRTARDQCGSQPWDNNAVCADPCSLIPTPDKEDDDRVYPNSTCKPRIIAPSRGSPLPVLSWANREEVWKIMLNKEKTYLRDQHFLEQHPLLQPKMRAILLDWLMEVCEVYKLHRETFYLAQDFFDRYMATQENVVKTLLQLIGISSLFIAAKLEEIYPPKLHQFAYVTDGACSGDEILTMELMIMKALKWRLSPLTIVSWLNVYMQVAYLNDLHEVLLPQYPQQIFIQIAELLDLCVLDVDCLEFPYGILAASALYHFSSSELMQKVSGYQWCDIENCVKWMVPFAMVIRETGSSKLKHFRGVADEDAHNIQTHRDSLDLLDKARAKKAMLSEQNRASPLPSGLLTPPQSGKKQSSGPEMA
Sequence of CDK3/Cyclin E (Homo sapiens) (Q00526 whole entry, looked up): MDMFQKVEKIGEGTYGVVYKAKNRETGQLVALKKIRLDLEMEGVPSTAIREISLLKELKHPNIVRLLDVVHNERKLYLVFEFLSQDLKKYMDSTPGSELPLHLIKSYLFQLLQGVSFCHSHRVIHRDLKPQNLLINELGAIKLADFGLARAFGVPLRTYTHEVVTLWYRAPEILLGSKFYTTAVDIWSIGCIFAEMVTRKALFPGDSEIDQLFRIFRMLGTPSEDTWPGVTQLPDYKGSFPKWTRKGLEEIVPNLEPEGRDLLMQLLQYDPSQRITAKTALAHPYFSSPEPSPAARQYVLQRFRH
Sequence of Cyclin-dependent kinase 4 (Homo sapiens) (P11802 whole entry): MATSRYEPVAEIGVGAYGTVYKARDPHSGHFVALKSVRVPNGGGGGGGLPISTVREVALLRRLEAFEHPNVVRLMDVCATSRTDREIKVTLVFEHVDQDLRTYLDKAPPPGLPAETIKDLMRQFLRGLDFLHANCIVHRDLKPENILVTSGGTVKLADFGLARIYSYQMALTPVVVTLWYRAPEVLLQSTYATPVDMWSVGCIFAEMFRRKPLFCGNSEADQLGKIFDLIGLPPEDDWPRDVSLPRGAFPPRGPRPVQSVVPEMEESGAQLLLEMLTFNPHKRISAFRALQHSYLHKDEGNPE
Sequence of Cyclin-dependent kinase 5 (Homo sapiens) (Q00535 whole entry, looked up): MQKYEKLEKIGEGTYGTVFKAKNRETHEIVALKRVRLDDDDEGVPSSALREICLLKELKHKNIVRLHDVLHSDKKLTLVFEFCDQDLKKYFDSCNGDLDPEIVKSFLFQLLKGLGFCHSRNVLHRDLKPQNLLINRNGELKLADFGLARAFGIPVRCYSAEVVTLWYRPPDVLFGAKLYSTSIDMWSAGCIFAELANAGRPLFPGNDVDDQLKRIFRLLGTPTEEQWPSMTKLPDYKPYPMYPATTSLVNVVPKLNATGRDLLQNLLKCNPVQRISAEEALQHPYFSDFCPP

For the compound `O=C(Nc1n[nH]c2cc(-c3cc(F)ccc3F)ccc12)C1CC1`, the inhibition was 5.19% in assay [1]; 1.96% in assay [2]; 8.77% in [3]; 0.68% in [4]; 5.38% in [5]; 4.69% in [6]. In addition, the inhibition in [7] is 39.6%; in assay [8] it was -0.48%; in assay [9], 1.29%; in assay [10], 0.11%; in [11] it was 1.26%; in assay [12], 2.37%. Also, the inhibition in assay [13] was 4.39%; in [14], -0.4%; in assay [15] it was -0.93%; in assay [16], 2.2%; in [17], 3.59%; in assay [18] it was 7.07%. In addition, the inhibition in [19] was found to be 30.4%.

Regarding `Fc1ccc(-c2ncn(C3CCNCC3)c2-c2ccnc(Oc3ccc4c(c3)OCO4)n2)cc1`, the inhibition in assay [1] was -0.86%; in assay [2], 1.48%; in [3], 3.63%; in assay [4], 0.16%; in assay [5], 1.51%; in assay [6], 1.03%. The inhibition is 2.27% in [7]; 0.55% in assay [8]; 0.01% in [9]; 0.88% in assay [10]; -2.27% in [11]; 3.17% in assay [12]. Further, the inhibition is 4.78% in assay [13]; -1.37% in assay [14]; 0.33% in assay [15]; 3.24% in assay [16]; 3.38% in [17]; 2.07% in assay [18]. The inhibition in assay [19] worked out at 5.18%; in assay [20], 2.71%.

Take `COC(=O)Nc1nc2ccc(Sc3ccc(NC(=O)Nc4cc(C(F)(F)F)ccc4F)cc3)cc2[nH]1`: the inhibition in [1] was 0.64%; in [2], -4.86%; in assay [3] it was 1.81%; in assay [4], 0.21%; in assay [5] it was 1.9%; in assay [6], 7.92%. Moreover, the inhibition was 2.22% in assay [7]; 1.38% in [8]; -0.84% in assay [9]; 0.48% in assay [10]; 2.87% in assay [11]; 0.92% in assay [12]. Further, the inhibition in assay [13] was 1.72%; in [14], 1.9%; in assay [15], 3.2%; in assay [16], 0.2%; in assay [17] it was 0.89%; in [18] it was 0.12%. For the same compound, the results for the inhibition in assay [19] and in assay [20] were 0.68% and 2.16%, respectively.

For `COc1ccc(C2=C(N3CCc4ccccc43)C(=O)NC2=O)cc1`, the inhibition in assay [1] was -1.35%; in assay [2], 3.95%; in assay [3], 4.61%; in assay [4] it was 1.51%; in [5], 3.83%; in [6], 4.88%. The inhibition is 7.18% in assay [7]; 0.19% in [8]; 7.06% in assay [9]; 2.88% in [10]; 4.16% in assay [11]; 4.7% in assay [12]. For the same compound, the inhibition in assay [13] came out at 13%; in assay [14], 1.97%; in assay [15], 8.53%; in assay [16] it was 3.77%; in assay [17], 5.13%; in assay [18], 11.5%. In addition, the inhibition in assay [19] stood at 42.9%.

As to `Clc1ccc(CNc2nccc(-c3cnn4ncccc34)n2)cc1`, the inhibition in [1] was found to be 17.3%; in assay [2], 3.89%; in [3], 20.1%; in assay [4], 7.08%; in assay [5], 36.9%; in assay [6], 13.8%. In addition, the inhibition in [7] is 11%; in assay [8], 7.28%; in assay [9], 43.6%; in [10], 1.27%; in assay [11] it was 6.69%; in assay [12] it was 16%. The inhibition in assay [13] turned out to be 58%; in assay [14], 28.6%; in assay [15], 74.2%; in [16], 0.77%; in assay [17], 7.51%; in assay [18], 2.42%. The inhibition in [19] amounted to 9.8%; in [20], 2.82%.

Turning to `Cc1nnc(-c2ccc(C)c(-c3ccc(C(=O)NCc4ccc(Cl)cc4)cc3)c2)o1`, the inhibition in assay [1] is -2.98%; in [2] it was -0.53%; in [3] it was 0.24%; in assay [4] it was -2.39%; in [5] it was -4.02%; in [6], -7.02%. For the same compound, the inhibition in [7] is -4.88%; in assay [8] it was -0.33%; in assay [9], 0.92%; in assay [10], -1.37%; in assay [11], -1.79%; in [12], 0.32%. Also, the inhibition in [13] was 0.5%; in assay [14], -2.54%; in [15], -4.08%; in [16], 2.1%; in assay [17], 3.03%; in assay [18] it was 0.36%. The inhibition in assay [19] was 9.75%; in assay [20], -0.31%.

For the compound `Fc1ccc(-c2nc3n(c2-c2ccncc2)CCS3)cc1`, the inhibition was -2.73% in [1]; -1.97% in assay [2]; -0.8% in assay [3]; -2.49% in [4]; -2.61% in [5]; -7.51% in assay [6]. Also, the inhibition in assay [7] is -1.4%; in assay [8], 1.78%; in [9], 0.05%; in [10] it was -1.51%; in [11], -2.32%; in assay [12], 0.54%. In addition, the inhibition in assay [13] is 0.87%; in assay [14], -3.06%; in assay [15] it was -3.89%; in assay [16], 2.91%; in [17], 2.31%; in [18] it was -0.87%. In addition, the inhibition is 3.8% in [19] and -1.43% in assay [20].

Broadly, the inhibition is the relative decrease from the control value, in per cent.
